# The whole screen tested about 330,000 compounds, of which about 2,800 (0.85%) were called active.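 The calls were made as follows: active = mean inhibition across replicates of 60% or more, whatever share of single replicates reaches that level; inconclusive = some that reach 60%, reason not given; inactive = mean inhibition across replicates below 60%.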 What follows is part of a selection rich in actives, with near analogues and random picks from the rest.
# Assay: inhibitors of MITF-dependent TRPM1 promoter reporter, primary screen, cell-based, SK-MEL-5, single point, luciferase (AID 488899)
# Settings: SK-MEL-5 TRPM1 promoter luciferase, 24 h; at 12.5 µM; stronger effect = higher value
row,SMILES,inhibition
1,COc1ccc2nc(N3CCN(C(=O)c4ccc([N+](=O)[O-])o4)CC3)sc2c1,67.3% (active)
2,COCCn1c(=NC(=O)c2ccccc2[N+](=O)[O-])sc2cc(S(C)(=O)=O)ccc21,-52% (inactive)
3,CCOC(=O)c1ccccc1OC(=O)Oc1ccccc1C(=O)OCC,24% (inactive)
4,COc1ccc2sc(-c3ccc(N(C)C)cc3)c(C#CCO)c2c1,-46.5% (inactive)
5,C#CCOCCOCCOCCNc1nc(N2CCN(C(=O)CCCCCCCCCCNC(=O)Cn3cc(CCCCCN)nn3)CC2)nc(N2CCN(C(=O)CCCCCCCCCCNC(=O)[C@H](CO)n3cc(CCCSC)nn3)CC2)n1,23.1% (inactive)
6,COc1cccc(Oc2ccc(N)cc2)c1,-4.14% (inactive)
7,Cc1ccc(/C=C2/SC(=S)N(CCC(=O)NCCCN3CCOCC3)C2=O)cc1,-20.1% (inactive)
8,CCN1C(=O)N[C@@H](c2ccccc2)[C@H](C(C)=O)[C@H]1C,2.98% (inactive)
9,O=C(O)c1ccc(Cn2cnc3c(=S)nc[nH]c32)cc1,-0.814% (inactive)
10,C=CCNc1cnn(-c2ccc(C)cc2)c(=O)c1Cl,-110% (inactive)
11,CC[C@]1(O)C[C@@H]2CN(CCc3c([nH]c4ccccc34)[C@@](C(=O)OC)(c3cc4c(cc3OC)N(C)[C@H]3[C@@](O)(C(=O)OC)[C@H](OC(C)=O)[C@]5(CC)C=CCN6CC[C@]43[C@@H]65)C2)C1,62.2% (active)
12,CC(C)[C@@H](NC(=O)OC(C)(C)C)C(=O)NCC1CCC(C(=O)N[C@@H](Cc2ccccc2)C(=O)O)CC1 (stereo partly drawn),-3.13% (inactive)
13,Cc1ccc(CNS(=O)(=O)CCNC(=O)c2ccccc2)cc1,-8.66% (inactive)
14,CN(CC(=O)NCCc1ccc(F)cc1)CC(=O)Nc1ccc(F)c(F)c1F,19.3% (inactive)
15,Nc1ccc2[nH]c(=S)sc2c1,-7.16% (inactive)
16,COc1cccc(CC(=NO)c2cccc(OC)c2)c1,-0.084% (inactive)
17,O=C(CN1C(=O)c2ccccc2S1(=O)=O)NC1CCCCC1,4.83% (inactive)
18,CCOC(=O)c1c(C)[nH]c(C(=O)NCCN2CCOCC2)c1C,8.7% (inactive)
19,COc1cc(OC)cc(C(=O)N[C@H](C(=O)NNC(=O)c2ccc(Br)cc2)C(C)C)c1,13.3% (inactive)
20,CSCCC(NS(=O)(=O)c1ccc(C)cc1)C(=O)N(C)CC(=O)Nc1ccccc1Br (stereo not drawn),11.6% (inactive)
21,Cc1[nH]c2c(C(=O)N3CCCC(CCC(=O)NCc4ccccc4F)C3)cccc2c1C (stereo not drawn),-16% (inactive)
22,COC(C[C@H](O)CC(=O)COCc1ccccc1)OC,-3.12% (inactive)
23,CN(C)CCNC(=O)Nc1cccc(Cl)c1Cl,5.71% (inactive)
24,O=C1NC(c2ccc(-c3ccccc3[N+](=O)[O-])o2)C(C(=O)c2ccc(Cl)cc2)C(O)(C(F)(F)F)N1 (stereo not drawn),12.2% (inactive)
25,COc1ccc(NC(=O)/C(Cl)=C(/Cl)S(=O)Cc2ccc(C)cc2)cn1 (stereo not drawn),113% (active)

row,SMILES,inhibition
1,CCc1ccc(OCC2c3cc(OC)c(OC)cc3CCN2C(C)=O)cc1 (stereo not drawn),-0.63% (inactive)
2,O=C(Nc1c[nH]c(=O)[nH]c1=O)OCc1ccccc1,0.994% (inactive)
3,C=CCn1c(C)cc(C2=NNC(=NCC)SC2)c1C,98.4% (active)
4,CCc1nc(Nc2ccc(NC(C)=O)cc2)c2oc3ccccc3c2n1,5.96% (inactive)
5,O=C(CCl)N(Cc1cccc([N+](=O)[O-])c1)c1cccc(Cl)c1,66.2% (active)
6,C=CCn1c(CNS(=O)(=O)c2ccc(Br)cc2)nnc1SC,-0.805% (inactive)
7,COc1cc2c(cc1OC)C(C)N(S(=O)(=O)c1cnc(Cl)c(Cl)c1)CC2 (stereo not drawn),76% (active)
8,CC(C)c1cc(C(=O)N/N=C/C(Br)=C/c2ccccc2)n[nH]1,11.7% (inactive)
9,COc1ccc(N2C(=O)C(CC(=O)Nc3ccccc3)N(Cc3ccc(OC)c(OC)c3)C2=O)cc1 (stereo not drawn),-7.22% (inactive)
10,CN(C)CCNC(=O)c1ccc(Cl)c2cc3ccccc3nc12,74.8% (active)
11,CCc1ccc(-c2cc(C)no2)cc1S(=O)(=O)NCCc1ccc(S(N)(=O)=O)cc1,-13.2% (inactive)
12,COc1cc(SC)ccc1C(=O)Nc1nc(C)cs1,88.5% (active)
13,Cc1ccc(C)c(S(=O)(=O)N(C)c2ccc(OC(=O)C3CCN(C(=O)c4ccc(F)cc4)CC3)cc2)c1,-0.817% (inactive)
14,COc1ccccc1-n1nnnc1SCC(=O)NC(=O)Cc1ccccc1,2.76% (inactive)
15,c1ccc(-c2ccc(OCCN3CCOCC3)cc2)cc1,-61.1% (inactive)
16,O=C(NCC1(N2CCCCC2)CCCCC1)c1cccc(S(=O)(=O)Nc2ccccc2Cl)c1,-26.7% (inactive)
17,C[C@H](CO)N1C[C@H](C)[C@H](CN(C)CC2CC2)Oc2ccc(NC(=O)CCN3CCOCC3)cc2C1=O,-4.39% (inactive)
18,S=C(NCc1cccnc1)Nc1ccc(Cl)cc1Cl,-6.79% (inactive)
19,CCN1CCC(O)(/C=C/c2ccc(C)cc2)C(C(=O)/C=C/c2ccc(C)cc2)C1 (stereo not drawn),77.1% (active)
20,C/C(=N\NC(=O)c1ccoc1C)c1ccccc1O,-21.6% (inactive)
21,CCOC(=O)c1c(S(=O)(=O)NCC(=O)Nc2ccc(C)cc2)c(C)n(C)c1C,7.89% (inactive)
22,C=CCOc1ccc(/C=C2\SC(=S)N(CCC(=O)O)C2=O)cc1,78.2% (active)
23,CCC1=Nc2cc(C(=O)NCCN3CCCC3)ccc2Sc2ccc(C)cc21,-15.3% (inactive)
24,COc1cccc2sc(N(CCCN(C)C)C(=O)C(c3ccccc3)c3ccccc3)nc12,71.9% (active)
25,COc1ccc(S(=O)(=O)N2CCOCC2)cc1NC(=O)Cc1coc2cc(C)ccc12,5.65% (inactive)

row,SMILES,inhibition
1,O=C(O)c1cc(S(=O)(=O)N(Cc2ccccc2)c2cccc(C(F)(F)F)c2)ccc1Cl,11.3% (inactive)
2,O=C(CN1CCN(c2ncccn2)CC1)Nc1ccccc1C(F)(F)F,18.5% (inactive)
3,CC1(C)CC(N2CCN(C(c3ccccc3)c3ccccc3)CC2)=CC(=[N+]2CCCCC2)C1,94% (active)
4,Cc1csc(NC(=O)c2ccc(C)s2)n1,-57.3% (inactive)
5,CC(C(=O)NC1CCCC1)N1CCN(S(=O)(=O)c2ccccc2Cl)CC1 (stereo not drawn),-2.61% (inactive)
6,COc1ccc(CC(=O)NC2CCSc3ccccc32)cc1OC (stereo not drawn),3.11% (inactive)
7,Cc1cccc(CS(=O)(=O)c2ncc(Cl)c(C(=O)Nc3ccc(F)cc3)n2)c1,41% (inactive)
8,COC(=O)Cc1[nH]n(-c2nc3ccccc3s2)c(=O)c1C(C)=Nc1ccc(OC)cc1,95.4% (active)
9,CCn1c(CC(=O)Nc2ccc(C)cc2)nnc1SCC(=O)Nc1nc(C)cs1,6.57% (inactive)
10,O=C(CSc1ccccc1F)NC1CCS(=O)(=O)C1 (stereo not drawn),-4.88% (inactive)
11,CC1=Nn2c(nnc2-c2ccccc2)SC1,-0.377% (inactive)
12,CC(C)C[C@@H](NC(=O)[C@H]1CCCN1C(=O)Cc1ccccc1)C(N)=O,0.4% (inactive)
13,COc1ccc(Nc2ncnc3ccc(Br)cc23)c(OC)c1,67.9% (active)
14,Cc1ccc(CN(Cc2cccnc2)C(=S)Nc2cc(Cl)ccc2C)cc1,1.58% (inactive)
15,CC1CCN(Cc2nc3c(c(=O)n(C)c(=O)n3C)n2CCc2ccccc2)CC1,-2.78% (inactive)
16,COc1ccc2[nH]c3c(c2c1)CCN1C(=O)C(CC(=O)NCCCN(C)C)C[C@H](C(=O)N2CCOCC2)[C@@]31CCC1CCCC1 (stereo partly drawn),-12.1% (inactive)
17,COc1ccc(S(=O)(=O)/N=C2\C=C(NS(=O)(=O)c3ccccc3)C(=O)c3ccccc32)cc1,12.7% (inactive)
18,CCOc1ccc(C(=O)NC(=S)Nc2ccc(N3CCOCC3)c(Cl)c2)cc1[N+](=O)[O-],6.29% (inactive)
19,CCN(CC(=O)NCCCN1CCOCC1)S(=O)(=O)c1cc(Cl)ccc1Cl,12.6% (inactive)
20,CCCCNC(=O)C(C)N(CCN(C)C)C(=O)CCCCCN1C(=O)NC(c2ccc(Cl)cc2)C(C(=O)OCc2ccccc2)=C1C (stereo not drawn),94.5% (active)
21,COc1ccc(C(=O)NCC(=O)N/N=C/c2ccc([N+](=O)[O-])o2)cc1OC,10.3% (inactive)
22,COc1ccc(C(=O)NCC(c2ccco2)N2CCc3ccccc32)cc1OC (stereo not drawn),5.95% (inactive)
23,Oc1c(CN2CCN(c3ccc(F)cc3)CC2)cc(Cl)c2cccnc12,70.7% (active)
24,Cc1ccc(C(=O)Nc2ccc(NC(=O)c3cccs3)cc2)c(C)c1,-4.59% (inactive)
25,CCOC(=O)N1CCN(C(=O)c2ccc3c(=O)n(CCc4ccc(OC)c(OC)c4)c(=O)[nH]c3c2)CC1,2.29% (inactive)

row,SMILES,inhibition
1,OC(COc1ccc(Br)cc1)CN1CCCC1 (stereo not drawn),-0.089% (inactive)
2,COC(=O)C1=C(NC(=O)C(C)(C)C)CCS1,-3.02% (inactive)
3,O=C1[C@@H](c2ccccc2)[C@@H](c2ccccc2)N1c1cccnc1,-10.4% (inactive)
4,COc1ccc(C(=O)Nc2ccccc2C(=O)N/N=C/c2ccc(O)c(OC)c2)cc1,73.3% (active)
5,CSc1ccccc1NC(=O)c1cnc2sc(C)cn2c1=O,-128% (inactive)
6,COc1ccc(CCNC(=O)c2cnc(Cl)c(Cl)c2)cc1,1.33% (inactive)
7,CC(=O)N(CC(O)CO)c1c(I)c(C(=O)NCC(O)CO)c(I)c(C(=O)NCC(O)CO)c1I (stereo not drawn),-3.11% (inactive)
8,COC(=O)c1ccc(NCc2cc(O)ccc2O)cc1,-5.57% (inactive)
9,CC(C)=CCc1ccc(O)c(=O)cc1C(C)C,71.6% (active)
10,COc1cccc2sc(N(CCCN(C)C)C(=O)CCS(=O)(=O)c3ccccc3)nc12,31.1% (inactive)
11,CCOC(=O)N1CCN(S(=O)(=O)c2cc3c(cc2C)NC(=O)CO3)CC1,2.83% (inactive)
12,CC(=O)Oc1c(C(=O)c2nnc(C)o2)c(=O)n(Cc2ccccc2)c2ccccc12,66% (active)
13,CCN(CC)CCn1c2ccc(Cl)cc2c2nc(C)sc21,6.02% (inactive)
14,CSc1ncc(Cl)c(C(=O)Nc2cc(C)ccc2C)n1,18.6% (inactive)
15,CN(C)CCN=c1cc(-c2ccccc2)oc2ccc(Cl)cc12,-36.2% (inactive)
16,COc1cc2c(cc1OC)CN(CC(=O)Nc1ccc(F)cc1)CC2,4.57% (inactive)
17,CC(OC(=O)CNC(=O)c1ccc(Cl)c([N+](=O)[O-])c1)C(=O)NCc1ccco1 (stereo not drawn),-4.83% (inactive)
18,O=C(NNC(=O)c1ccc(-n2cncn2)c([N+](=O)[O-])c1)c1ccccc1,-1.1% (inactive)
19,COc1ccc(NC(=O)C(=O)NCC(=O)Nc2cccc(C(F)(F)F)c2)cc1,3.29% (inactive)
20,CCOc1cc(/C=C(/C#N)c2ccc(Cl)cc2)cc(Cl)c1OCC(=O)O,98.2% (active)
21,CC(=NCc1ccco1)c1c(C(F)(F)F)[nH]n(-c2nc3ccccc3s2)c1=O,-61.7% (inactive)
22,O=C(O)c1ccc(S(=O)(=O)c2ccccc2)s1,11.8% (inactive)
23,CCOc1ccc(CCNC(=O)COC(=O)C2CCN(S(=O)(=O)c3ccccc3)CC2)cc1OCC,9.54% (inactive)

# Source: PubChem BioAssay AID488899 (Broad Institute, 2010)
